Reference: ChEMBL document CHEMBL1201862, “PubChem BioAssay data set” (2004)
In all, about 55,000 sequences went through this assay and about 5,800 (11%) were called active. Cut-off read from the data, not from the text of the source: active = GI50 up to about 1.1 µM and inactive = higher. The entries come from a sample that favours actives as a whole. Results with a measured potency or affinity are listed apart.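 Briefly, cells in 96-well plates were exposed to five compound concentrations for 48 h, and endpoints were estimated by linear interpolation. GI50: concentration for 50% inhibition of growth.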

Tested on: CCRF-CEM
Assay: NCI tumour cell line growth inhibition, 48 h

| Substance | GI50 [µM] |
| --- | --- |
| [Bis(aminomethyl)diethylsilane]tetrachloroplatinum(IV), CHEMBL2146203 | 0.283 |
| [Bis(aminomethyl)pentamethylenesilane]dichloropaltinum(II), CHEMBL2146202 | 0.202 |
| [Bis(aminomethyl)dimethylsilane]dichloroplatinum (II), CHEMBL2146201 | 3.66 |
| mu-(1,7-nanodiamine-N,N')bis-(cis-aminedichloroplatimum (II)), CHEMBL2146215 | 0.925 |
| [Bis(aminomethyl)tetramethylenesilane]dichloropaltinum(II), CHEMBL2146205 | 1.56 |
| [Bis(aminomethyl)pentamethylenesilane]tetrachloropaltinum(IV), CHEMBL2146204 | 0.0953 |
| ACRIFLAVINE HYDROCHLORIDE, CHEMBL5219995 | 0.233 |
| CISPLATIN, CHEMBL11359 | 1.12 |
| [Bis(aminomethyl)tetramethylenesilane]tetrachloropaltinum(IV), CHEMBL2146189 | 0.246 |
| [Bis(aminomethyl)dimethylsilane]tetrachloroplatinum(IV), CHEMBL2146190 | 0.805 |
| cis-Bis[[(trimethylsilyl)methyl]amino]tetrachloroplatinum(IV), CHEMBL2146191 | 1.23 |
| [Bis(aminomethyl)ethylmethylsilane]tetrachloroplatinum(IV), CHEMBL2146192 | 0.381 |
